SMILES strings stand for the structures. “And” between values parts separate entries of the source, which are not always exact repeats. Equal values may be shown once. Inconclusive results are not listed. The source made the active and inactive calls. The call rests on the fitted dose curve; in most records, active means well fitted cell-killing curve with a large enough effect; inconclusive means small, poorly fitted or top-dose-only effect, or effect the other way; inactive means no such curve, though single readings can be large or run the other way.
Potency means the concentration at half of the fitted maximal effect.

The first experiment can be described thus: Viability qHTS for spleen associated tyrosine kinase inhibitor (SYKi) naive MV4-11 cells (AID 1963823). Further: nearly all actives have a fitted effect of over 40% in size. The conditions noted are these: MV4-11 AML viability, CellTiter-Glo luminescence, 72 h; series mostly up to 45 µM. An outline of the steps:
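Cells: MV4-11, SYK inhibitor naive, 500 per well. Treatment: library compounds, 72 hr, 37 C, 5% CO2. Read-out: CellTiter-Glo luminescence after 10 min RT.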
Background: Quantitative high-throughput screening tests each substance at several concentrations.
In the case of `CC(C)Oc1ccc(-c2nc(-c3cccc4c3CC[C@@H]4NCCO)no2)cc1C#N`, the Potency was 11.8 µM (active).

For `COC1(c2sc3c(N4CCOCC4)nc(-c4cnc(N)nc4)nc3c2C)COC1`, the Potency is 0.231 µM (active).

Take `CCN(CC)CCCC(C)Nc1c2ccc(Cl)cc2nc2ccc(OC)cc12` (stereo not given): the Potency was 4.22 µM (active) and 2.82 µM (active).

In the case of `Cc1cc(=O)[nH]c(=S)[nH]1`, the Potency result was “inactive”.

On to `C=C1C[C@H]2C=Nc3cc(OCCCOc4cc5c(cc4OC)C(=O)N4CC(=C)C[C@H]4C=N5)c(OC)cc3C(=O)N2C1`, for which the Potency entry was “inactive”.

Turning to `O=C(NOCCO)c1ccc2cncn2c1Nc1ccc(I)cc1F`, the Potency is 2.06 µM (active).

For the molecule `Cc1nc2ccc(-n3ncc(C(=O)c4cc5ccccc5[nH]4)c3N)cc2[nH]1`, the Potency was 2.59 µM (active).

Regarding `NS(=O)(=O)OC[C@@H]1C[C@@H](n2ccc3c(N[C@H]4CCc5ccccc54)ncnc32)C[C@@H]1O`, the Potency was 103 nM (active) and 164 nM (active).

Turning to `COC(=O)C1=C(C)NC(COC(N)=O)=C(C(=O)OC(C)C)C1c1cccc(Cl)c1Cl` (stereo not given), the Potency is 21.1 µM (active).

For the molecule `COc1cc([C@@H]2c3cc4c(cc3[C@@H](O[C@@H]3O[C@@H]5CO[C@@H](c6cccs6)O[C@H]5[C@H](O)[C@H]3O)[C@H]3COC(=O)[C@H]23)OCO4)cc(OC)c1O`, the Potency is 0.0742 µM (active).

For the molecule `O=C(/C=C/c1ccc2ccc(C(F)(F)F)cc2n1)c1ccncc1`, the Potency was 0.934 µM (active).

Turning to `CCC(=O)N1CCOc2c(cc(-c3cc(OC)cc(OC)c3)cc2C(=O)N[C@H]2CCCN(C)C2)C1`, the Potency was 16.6 µM (active).

In the case of `COc1cc2c(cc1OC)C(=O)CC2`, the Potency entry is “inactive”.

`Cc1cccc(-c2nn3c(c2-c2ccnc4ccc(C(N)=O)cc24)CCC3)n1`: the Potency result is “inactive”.

For the molecule `O=C(CCN1CCC(c2ccccc2)C1)c1ccc2c(c1)OCCO2` (stereo not given), the Potency is 7.5 µM (active).

As to `Cc1c(CN2CCC(Nc3ncnc4sc(CC(F)(F)F)cc34)CC2)ccc2c1cc(C#N)n2Cc1cn[nH]c1`, the Potency was 0.525 µM (active).

Take `CN[C@@H]1[C@@H](O)[C@@H](O[C@@H]2[C@H](O)[C@H](O[C@H]3OC(CN)=CC[C@H]3N)[C@@H](N)C[C@H]2N)OCC1(C)O` (stereo not given in full): the Potency result is “inactive”.

Take `CCCCCCCCCCCCCCCCCCOCC(O)CO` (stereo not given): the Potency result was “inactive”.

Turning to `CC(O)C(=O)O` (stereo not given), the Potency result is “inactive”.

Take `CC#C[C@@H](CC(=O)O)c1ccc(OCc2cccc(-c3ccc(C(F)(F)F)cc3)c2)cc1`: the Potency was 18.6 µM (active).

Consider `O=C(O)/C(S)=C/c1ccc(I)cc1`, for which the Potency entry was “inactive”.

In the case of `Cc1c[nH]c(/C=C2\C(=O)Nc3ccccc32)c1CCC(=O)O`, the Potency is 0.468 µM (active).

For the molecule `O=S1(=O)OC(c2ccc(O)cc2)(c2ccc(O)cc2)c2ccccc21`, the Potency result is “inactive”.

Regarding `CC(C)(C)C1CCC(CC2=C(O)c3ccccc3C(=O)C2=O)CC1` (stereo not given), the Potency result is “inactive”.

With `Cc1nc2n(c(=O)c1CCN1CCC(c3noc4cc(F)ccc34)CC1)CCC[C@H]2O`, the Potency result is “inactive”.

Consider `CCC1NC(=O)c2cc(S(N)(=O)=O)c(Cl)cc2N1` (stereo not given), for which the Potency entry was “inactive”.

Take `CCCc1c2oc(C(=O)O)cc(=O)c2cc2c(=O)cc(C(=O)O)n(CC)c12`: the Potency result was “inactive”.

Take `NC(=O)NNc1ccccc1`: the Potency result was “inactive”.

For the molecule `C=CC(=O)Nc1cccc(Nc2nc(Nc3ccc(OCCOC)cc3)ncc2F)c1`, the Potency is 0.468 µM (active).

As to `CCOc1cc2ncc(C#N)c(Nc3ccc(OCc4ccccn4)c(Cl)c3)c2cc1NC(=O)/C=C/CN(C)C`, the Potency was 126 nM (active) and 525 nM (active).

In the case of `CCCCc1ncc(/C=C(\Cc2cccs2)C(=O)O)n1Cc1ccc(C(=O)O)cc1`, the Potency result is “inactive”.

On to `Cc1c(O)cccc1C(=O)N[C@@H](CSc1ccccc1)[C@H](O)CN1C[C@H]2CCCC[C@H]2C[C@H]1C(=O)NC(C)(C)C`, for which the Potency was 23.7 µM (active).

As for `Cn1cc(-c2cnn3c(N)c(Br)c(C4CCCNC4)nc23)cn1` (stereo not given), the Potency was 0.291 µM (active).

Regarding `C[C@]12CCC(=O)C=C1CC[C@@H]1[C@@H]2C(=O)C[C@@]2(C)[C@H]1CC[C@]2(O)C(=O)CO`, the Potency entry is “inactive”.

With `COc1ccc(-c2oc3ncnc(N)c3c2-c2ccc(NC(=O)Nc3cc(C(F)(F)F)ccc3F)cc2)cc1`, the Potency was 41.1 nM (active) and 66.1 nM (active).

In the case of `Cc1nnc(C[C@@H]2C=C(c3ccc(Cl)cc3)c3ccccc3-n3c(C)nnc32)o1`, the Potency was 0.235 µM (active).

In the case of `CNCC[C@H](Oc1cccc2ccccc12)c1cccs1`, the Potency was 18.8 µM (active).

Regarding `Cc1ccccc1C(=O)Nc1ccc(C(=O)N2CCCC(N(C)C)c3ccccc32)cc1` (stereo not given), the Potency is 5.96 µM (active) and 2.91 µM (active).

In the case of `O=C(O)/C=C(\CC(=O)O)C(=O)O`, the Potency entry is “inactive”.

Consider `CC[C@]1(O)CC2CN(CCc3c([nH]c4ccccc34)[C@@](C(=O)OC)(c3cc4c(cc3OC)N(C)[C@H]3[C@@](O)(C(=O)OC)[C@H](OC(C)=O)[C@]5(CC)C=CCN6CC[C@]43[C@@H]65)C2)C1` (stereo not given in full), for which the Potency was 0.0332 µM (active).

A short description of the next experiment: Viability qHTS for spleen associated tyrosine kinase inhibitor (SYKi) drug resistant MV4-11 cells (AID 1963824). Further: nearly all actives have a fitted effect of over 35% in size. The conditions noted are these: SYKi-resistant MV4-11 viability, CellTiter-Glo, 72 h; series mostly up to 45 µM. In a few lines: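 SYK-inhibitor-resistant MV4-11 AML cells were seeded at 500 per well onto compound and cultured 72 hours (37 °C, 5% CO2). CellTiter-Glo was then added, and after 10 min at room temperature, luminescence gave viability.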
Consider `CC(C)Oc1ccc(-c2nc(-c3cccc4c3CC[C@@H]4NCCO)no2)cc1C#N`, for which the Potency was 11800 nM (active).

On to `COC1(c2sc3c(N4CCOCC4)nc(-c4cnc(N)nc4)nc3c2C)COC1`, for which the Potency was 411 nM (active).

Turning to `CCN(CC)CCCC(C)Nc1c2ccc(Cl)cc2nc2ccc(OC)cc12` (stereo not given), the Potency is 2.09 µM (active) and 3.99 µM (active).

In the case of `Cc1cc(=O)[nH]c(=S)[nH]1`, the Potency result is “inactive”.

Regarding `C=C1C[C@H]2C=Nc3cc(OCCCOc4cc5c(cc4OC)C(=O)N4CC(=C)C[C@H]4C=N5)c(OC)cc3C(=O)N2C1`, the Potency entry is “inactive”.

`O=C(NOCCO)c1ccc2cncn2c1Nc1ccc(I)cc1F`: the Potency was 105 nM (active).

Take `Cc1nc2ccc(-n3ncc(C(=O)c4cc5ccccc5[nH]4)c3N)cc2[nH]1`: the Potency is 2.59 µM (active) and 4.68 µM (active).

As for `NS(=O)(=O)OC[C@@H]1C[C@@H](n2ccc3c(N[C@H]4CCc5ccccc54)ncnc32)C[C@@H]1O`, the Potency was 73.1 nM (active) and 82 nM (active) and 74.2 nM (active).

Consider `COC(=O)C1=C(C)NC(COC(N)=O)=C(C(=O)OC(C)C)C1c1cccc(Cl)c1Cl` (stereo not given), for which the Potency is 14600 nM (active).

With `COc1cc([C@@H]2c3cc4c(cc3[C@@H](O[C@@H]3O[C@@H]5CO[C@@H](c6cccs6)O[C@H]5[C@H](O)[C@H]3O)[C@H]3COC(=O)[C@H]23)OCO4)cc(OC)c1O`, the Potency is 74.2 nM (active).

For the molecule `O=C(/C=C/c1ccc2ccc(C(F)(F)F)cc2n1)c1ccncc1`, the Potency was 934 nM (active).

For the molecule `CCC(=O)N1CCOc2c(cc(-c3cc(OC)cc(OC)c3)cc2C(=O)N[C@H]2CCCN(C)C2)C1`, the Potency was 9340 nM (active).

For `COc1cc2c(cc1OC)C(=O)CC2`, the Potency result is “inactive”.

For the molecule `Cc1cccc(-c2nn3c(c2-c2ccnc4ccc(C(N)=O)cc24)CCC3)n1`, the Potency result is “inactive”.

For the molecule `O=C(CCN1CCC(c2ccccc2)C1)c1ccc2c(c1)OCCO2` (stereo not given), the Potency was 10600 nM (active).

As to `Cc1c(CN2CCC(Nc3ncnc4sc(CC(F)(F)F)cc34)CC2)ccc2c1cc(C#N)n2Cc1cn[nH]c1`, the Potency was 468 nM (active).

For the molecule `CN[C@@H]1[C@@H](O)[C@@H](O[C@@H]2[C@H](O)[C@H](O[C@H]3OC(CN)=CC[C@H]3N)[C@@H](N)C[C@H]2N)OCC1(C)O` (stereo not given in full), the Potency result is “inactive”.

For the molecule `CCCCCCCCCCCCCCCCCCOCC(O)CO` (stereo not given), the Potency entry was “inactive”.

With `CC(O)C(=O)O` (stereo not given), the Potency entry is “inactive”.

In the case of `CC#C[C@@H](CC(=O)O)c1ccc(OCc2cccc(-c3ccc(C(F)(F)F)cc3)c2)cc1`, the Potency is 16600 nM (active).

`O=C(O)/C(S)=C/c1ccc(I)cc1`: the Potency result was “inactive”.

Turning to `Cc1c[nH]c(/C=C2\C(=O)Nc3ccccc32)c1CCC(=O)O`, the Potency was 1.16 µM (active) and 1.32 µM (active).

For the molecule `O=S1(=O)OC(c2ccc(O)cc2)(c2ccc(O)cc2)c2ccccc21`, the Potency result is “inactive”.

For the molecule `CC(C)(C)C1CCC(CC2=C(O)c3ccccc3C(=O)C2=O)CC1` (stereo not given), the Potency result was “inactive”.

In the case of `Cc1nc2n(c(=O)c1CCN1CCC(c3noc4cc(F)ccc34)CC1)CCC[C@H]2O`, the Potency entry is “inactive”.

As to `CCC1NC(=O)c2cc(S(N)(=O)=O)c(Cl)cc2N1` (stereo not given), the Potency result is “inactive”.

Take `CCCc1c2oc(C(=O)O)cc(=O)c2cc2c(=O)cc(C(=O)O)n(CC)c12`: the Potency entry is “inactive”.

`NC(=O)NNc1ccccc1`: the Potency entry was “inactive”.

For `C=CC(=O)Nc1cccc(Nc2nc(Nc3ccc(OCCOC)cc3)ncc2F)c1`, the Potency was 651 nM (active).

In the case of `CCOc1cc2ncc(C#N)c(Nc3ccc(OCc4ccccn4)c(Cl)c3)c2cc1NC(=O)/C=C/CN(C)C`, the Potency was 224 nM (active) and 525 nM (active).

Regarding `CCCCc1ncc(/C=C(\Cc2cccs2)C(=O)O)n1Cc1ccc(C(=O)O)cc1`, the Potency entry is “inactive”.

Regarding `Cc1c(O)cccc1C(=O)N[C@@H](CSc1ccccc1)[C@H](O)CN1C[C@H]2CCCC[C@H]2C[C@H]1C(=O)NC(C)(C)C`, the Potency is 13300 nM (active).

Regarding `Cn1cc(-c2cnn3c(N)c(Br)c(C4CCCNC4)nc23)cn1` (stereo not given), the Potency was 461 nM (active).

As for `C[C@]12CCC(=O)C=C1CC[C@@H]1[C@@H]2C(=O)C[C@@]2(C)[C@H]1CC[C@]2(O)C(=O)CO`, the Potency result was “inactive”.

For `COc1ccc(-c2oc3ncnc(N)c3c2-c2ccc(NC(=O)Nc3cc(C(F)(F)F)ccc3F)cc2)cc1`, the Potency is 103 nM (active) and 166 nM (active).

On to `Cc1nnc(C[C@@H]2C=C(c3ccc(Cl)cc3)c3ccccc3-n3c(C)nnc32)o1`, for which the Potency was 296 nM (active).

As to `CNCC[C@H](Oc1cccc2ccccc12)c1cccs1`, the Potency was 26600 nM (active).

In the case of `Cc1ccccc1C(=O)Nc1ccc(C(=O)N2CCCC(N(C)C)c3ccccc32)cc1` (stereo not given), the Potency is 4.73 µM (active) and 4.61 µM (active).

`O=C(O)/C=C(\CC(=O)O)C(=O)O`: the Potency result is “inactive”.

Turning to `CC[C@]1(O)CC2CN(CCc3c([nH]c4ccccc34)[C@@](C(=O)OC)(c3cc4c(cc3OC)N(C)[C@H]3[C@@](O)(C(=O)OC)[C@H](OC(C)=O)[C@]5(CC)C=CCN6CC[C@]43[C@@H]65)C2)C1` (stereo not given in full), the Potency was 65.1 nM (active) and 33.2 nM (active).

For the origin of these results see PubChem BioAssay (NCATS).
